Reference: the supplement of paper PMC6555819

What was measured:
Experiment in all cases: PBM binding z-score (relative to random genomic background probes); higher = stronger binding; sequences stand for … in GC…GCGATTGACAGCGTAGAATGAAGG
[1] = test system: FXR:RXRa (NR concentration 270 nM, RXRa partner concentration 90 nM)
How it was run: (§1)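 Scanned fluorescence from custom Agilent 4×180K protein-binding microarrays was regression-normalized. Binding z-scores use random background probes as reference. Ligand-free nuclear receptor dimers were incubated on the arrays for 1 h and detected with antibodies against each partner (one per run).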

[2] = test system: LXRa:RXRa (NR concentration 270 nM, RXRa partner concentration 90 nM)
How it was run: as §1

[3] = test system: LXRa homodimer (NR concentration 270 nM)
How it was run: as §1

[4] = test system: LXRb:RXRa (NR concentration 270 nM, RXRa partner concentration 90 nM)
How it was run: as §1

[5] = test system: LXRb homodimer (NR concentration 270 nM)
How it was run: as §1

[6] = test system: PPARa:RXRa (NR concentration 270 nM, RXRa partner concentration 90 nM)
How it was run: as §1

[7] = test system: PPARg:RXRa (NR concentration 180 nM, RXRa partner concentration 90 nM)
How it was run: as §1

[8] = test system: PPARg:RXRa 270nM:90nM, anti-RXR (NR concentration 270 nM, RXRa partner concentration 90 nM)
How it was run: as §1

[9] = test system: PPARg:RXRa 30nM:10nM, anti-RXR (NR concentration 30 nM, RXRa partner concentration 10 nM)
How it was run: as §1

[10] = test system: PPARg:RXRa 90nM:30nM, anti-RXR (NR concentration 90 nM, RXRa partner concentration 30 nM)
How it was run: as §1

[11] = test system: PPARg:RXRa DBDmut IVT, anti-RXR (DBD mutation: RXRa K156A/R161A, NR concentration 270 nM, RXRa partner concentration 90 nM)
How it was run: as §1

[12] = test system: PPARg:RXRa IVT, anti-PPARg (NR concentration 270 nM, RXRa partner concentration 90 nM)
How it was run: as §1

[13] = test system: PPARg DBDmut:RXRa IVT, anti-PPARg (DBD mutation: PPARg1 K132A/R137A, NR concentration 270 nM, RXRa partner concentration 90 nM)
How it was run: as §1

[14] = test system: PPARg DBDmut IVT, anti-PPARg (DBD mutation: PPARg1 K132A/R137A, NR concentration 270 nM)
How it was run: as §1

[15] = test system: PPARg homodimer (NR concentration 180 nM)
How it was run: as §1

[16] = test system: PXR:RXRa (NR concentration 270 nM, RXRa partner concentration 90 nM)
How it was run: as §1

[17] = test system: PXR homodimer (NR concentration 270 nM)
How it was run: as §1

[18] = test system: RARa:RXR (NR concentration 270 nM, RXRa partner concentration 90 nM)
How it was run: as §1

[19] = test system: RARa homodimer (NR concentration 270 nM)
How it was run: as §1

[20] = test system: RARb:RXRa (NR concentration 270 nM, RXRa partner concentration 90 nM)
How it was run: as §1

| Sequence | PBM binding z-score [1] | PBM binding z-score [2] | PBM binding z-score [3] | PBM binding z-score [4] | PBM binding z-score [5] | PBM binding z-score [6] | PBM binding z-score [7] | PBM binding z-score [8] | PBM binding z-score [9] | PBM binding z-score [10] | PBM binding z-score [11] | PBM binding z-score [12] | PBM binding z-score [13] | PBM binding z-score [14] | PBM binding z-score [15] | PBM binding z-score [16] | PBM binding z-score [17] | PBM binding z-score [18] | PBM binding z-score [19] | PBM binding z-score [20] |
| --- | --- | --- | --- | --- | --- | --- | --- | --- | --- | --- | --- | --- | --- | --- | --- | --- | --- | --- | --- | --- |
| TCTGTTAGTTGATTAGGGCAACCGAAACAGCGGA | 0.614 | 0.576 | 0.141 | 0.571 | 1.9 | 0.523 | 0.000964 | 1.9 | 3.28 | 2.74 | 1.71 | 1.89 | 1.51 | 1.52 | 1.09 | 0.57 | 0.354 | 0.456 | 0.969 | 1.19 |
| CCTACTGGGGCAGAAAGGTTACCATACCATCCGG | 0.253 | 0.567 | 0.201 | 0.837 | -0.839 | 2.14 | 2.05 | 2.74 | 0.989 | 2.22 | 3 | 4 | 0.246 | -0.987 | 1.63 | 0.791 | -0.188 | 1.85 | 0.396 | 1.87 |
| TCTGGTAGGTCAACGATGGTCAGCTAATCTGCTA | 4.45 | 3.6 | 0.986 | 2.55 | 0.479 | 4.35 | 4.4 | 4.54 | 3.78 | 4.32 | 5.2 | 5.77 | 1.81 | 0.722 | 2.39 | 2.25 | 0.21 | 2.78 | 0.843 | 4.16 |
| CGTCCAAGGTCAGCAGGTCAGTGAGAGCGACGTG | 5.85 | 4.1 | 0.541 | 2.94 | -0.239 | 4.74 | 4.1 | 4.36 | 1.29 | 2.94 | 2.88 | 3.81 | -0.522 | -0.683 | 3.25 | 3.75 | 0.915 | 4.78 | 1.19 | 5.39 |
| TCTTGTAGATCAGTAGGTTAAGAAAGCTGGCCAA | 0.172 | 0.646 | 0.128 | 0.552 | 0.098 | 1.12 | 0.0222 | 1.98 | 2.94 | 2.31 | 2.89 | 2.61 | 0.246 | 0.243 | 0.822 | 0.448 | 0.0641 | 0.921 | 0.433 | 0.272 |
| TCGAGTAGGTTAGTCGGGGCATCCAGCCAACATA | 0.256 | 0.187 | -0.411 | 0.296 | -1.13 | 0.822 | -0.0152 | 0.685 | 0.993 | 0.766 | 2.28 | 2.09 | -0.561 | 0.0213 | -0.139 | 0.0331 | -0.0889 | 0.263 | -0.138 | 0.628 |
| CCAGAGAGGTGAAAGGTAACTCAGTCTGGTACGC | 1.97 | 1.72 | -0.386 | 1.72 | -0.316 | 4.52 | 6.53 | 6.32 | 4.89 | 6.42 | 3.73 | 4.05 | 0.0614 | -0.0478 | 2.31 | 2.19 | 0.131 | 3.44 | 0.813 | 2.39 |
| GGAACGAGGCCAAGTTGATAGCAGAGTTTGATGG | -0.211 | -0.562 | -0.768 | -0.914 | -0.878 | 0.0938 | 0.353 | 0.159 | -0.422 | -0.286 | 1.98 | 0.981 | -1.22 | -0.68 | -0.613 | -0.452 | 0.241 | -0.778 | -0.416 | 1.36 |
| TTACCAAGGTGATGGTCGTTGATCCCTCTGTAGA | 0.274 | 0.0639 | -0.222 | 0.219 | -0.598 | 0.442 | -0.08 | 0.334 | 0.217 | 0.0112 | 1.08 | 1.23 | -0.135 | 0.288 | 0.359 | -0.171 | -0.42 | 0.272 | 0.249 | 0.312 |
| CCTAGCAGGCCAATCTGGGTCAGTCAAGGCTTGA | 0.816 | 0.419 | -0.663 | 0.0551 | -1.41 | 1.97 | 0.228 | 0.88 | -0.729 | 0.114 | 3.27 | 3.61 | -0.788 | -1.02 | -0.0146 | 0.0599 | -0.751 | 0.0549 | -0.68 | 1.28 |
| GATACAGGGTCAGCTAGAGGCCAGACTATGGAAA | 4.52 | 2.92 | -0.325 | 2.4 | 0.0441 | 4.49 | 4.01 | 3.55 | 1.29 | 2.19 | 1.46 | 2.29 | -0.0728 | 0.0438 | 1.82 | 2.88 | 0.12 | 4.3 | 0.752 | 3.97 |
| GGAGCGAGGGCAAAGTTGATAGCATCTGTCGACG | 0.977 | 0.574 | -0.435 | 0.182 | -0.792 | 2.54 | 3.16 | 4.11 | 2.37 | 3.6 | 0.739 | 1.35 | -0.304 | -0.838 | -0.183 | 0.839 | -0.0464 | 1.21 | -0.259 | 2.14 |
| GCTTGTAGACCAAGGTTAAGAAAGACTAAGCTAA | -0.248 | 0.608 | -0.357 | 0.335 | -0.903 | 1.16 | 0.792 | 1.61 | 0.387 | 1.17 | 1.25 | 0.819 | 0.464 | 0.161 | -0.164 | 0.252 | -0.358 | 0.313 | 0.313 | 0.654 |
